High-throughput results: PubChem, several laboratories
A selection: hits, their analogues and other compounds. The true share with any hit is near 2.7%.
DNA FID counter: compounds displacing fluorescent DNA intercalator, primary screen, artefact control for HCV NS3 helicase inhibitor project, biochemical, FID fluorescence | DNA fluorescent intercalator displacement | 0.17% of 290,000 active | inhibition, % at 7.9 µM; in the data active = inhibition above about 37%;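 note: 0% = vehicle and 100% = reference compound; higher means more ethidium bromide displaced from hairpin DNA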
PP5 primary: PP5 phosphatase inhibitors, primary screen, biochemical, fluorescence. Serine/threonine-protein phosphatase 5 (Homo sapiens), P53041. purified PP5c, OMFP substrate fluorescence. inhibition, % at 6.7 µM. 0.18% of 320,000 active. AID 1987, 2009;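 active = inhibition above the campaign's mean inhibition across all tested compounds plus 3 SD, cut at about 9.5% in these data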;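 note: 0% = DMSO only and 100% = 100 µM cantharidin control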
Target sequence (P53041 whole entry, looked up): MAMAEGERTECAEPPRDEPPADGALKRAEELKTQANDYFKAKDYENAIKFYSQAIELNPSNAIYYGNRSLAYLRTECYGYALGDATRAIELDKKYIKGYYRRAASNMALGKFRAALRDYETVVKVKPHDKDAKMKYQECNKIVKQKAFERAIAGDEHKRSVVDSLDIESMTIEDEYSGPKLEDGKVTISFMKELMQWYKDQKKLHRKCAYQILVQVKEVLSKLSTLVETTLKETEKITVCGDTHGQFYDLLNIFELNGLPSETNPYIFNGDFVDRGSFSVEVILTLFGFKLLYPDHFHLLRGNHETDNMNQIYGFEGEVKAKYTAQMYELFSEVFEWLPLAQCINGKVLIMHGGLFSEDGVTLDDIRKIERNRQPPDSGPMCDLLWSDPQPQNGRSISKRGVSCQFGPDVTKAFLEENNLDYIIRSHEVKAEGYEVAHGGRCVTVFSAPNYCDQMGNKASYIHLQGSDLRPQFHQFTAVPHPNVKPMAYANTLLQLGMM
TMEM16A act: TMEM16A chloride channel activators or potentiators, primary screen, cell-based, HTS; Anoctamin-1 (Mus musculus), Q8BHY3; B-score at 10 µM; HEK293 TMEM16A/YFP-H148Q/I152L, iodide quench fluorescence; stronger effect = lower value; 0.3% of 340,000 active;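 active = fluorescence-ratio B-score plate-corrected deviation score at least 3 library SD below zero, with starting fluorescence score within 5 deviations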;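 note: channel opened by trigger with iodide after compound preincubation; score built on the fluorescence ratio of max minus min over baseline; more negative score means more quench and so TMEM16A activation or potentiation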
PREPL inh: PREPL enzyme inhibitors, primary screen, biochemical, fluorescence polarization | Prolyl endopeptidase-like (Homo sapiens), Q4J6C6 | recombinant PREPL, fluorescence polarization activity-based probe | inhibition, % at 5.96 µM | 0.68% of 320,000 active; in the data active = inhibition above about 43%;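 note: 0% = enzyme with DMSO and 100% = wells lacking enzyme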
TMEM16A inh: TMEM16A chloride channel inhibitors, primary screen, cell-based, HTS | Anoctamin-1 (Mus musculus), Q8BHY3 | HEK293 TMEM16A/YFP iodide influx fluorescence, ionomycin | normalized B-score (activity score, 25-100; higher = stronger inhibition) at 10 µM | 1.2% of 310,000 active;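 active = ratio plate-corrected score three or more library SD toward inhibition, starting fluorescence score within five deviations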;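 note: score derived from kinetic fluorescence span divided by baseline fluorescence per well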
PP1 inh: PP1-alpha phosphatase inhibitors, primary screen, counter-screen for PP5 inhibitor project, biochemical, fluorescence, OMFP substrate, single point; Serine/threonine-protein phosphatase PP1-alpha catalytic subunit (Homo sapiens), P62136; inhibition, % at 6.7 µM; AID 2235, 2010; purified PP1alpha; 0.9% of 320,000 active;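 active = inhibition above the mean inhibition of all tested compounds plus 3 SD, computed separately for each screening campaign, cut at about 15% in these data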
TMEM16A reconf: TMEM16A chloride channel inhibitors, confirmation, cell-based, re-confirmation; shares compounds with TMEM16A inh; 39% of 2,300 active; HEK293 TMEM16A/YFP-H148Q, iodide quench fluorescence; ionomycin added to raise cell calcium; inhibition, % at 10 µM; AID 652189, 2013;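 active = mean duplicate percent inhibition, scaled so buffer wells are 0 and the reference blocker 100, over three buffer SD above buffer mean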
HEK293 Ca mobil: calcium mobilization in TMEM16A/YFP HEK293 cells, confirmation, counter-screen for TMEM16A inhibitor project | calcium response (% of ionomycin), % at 10 µM | 2% of 2,300 active | Fluo4 calcium mobilization | shares compounds with TMEM16A inh | AID 652231, 2013;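 active = duplicate-averaged calcium signal over 20% of the ionomycin maximum, relative to buffer baseline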;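 note: each well's signal is peak minus trough fluorescence divided by its pre-addition baseline; 0% = buffer wells and 100% = ionomycin wells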
Parental YFP cnt: iodide YFP quench changes in parental YFP-HEK293, counter-screen for TMEM16A inhibitor project, cell-based | AID 652233, 2013 | shares compounds with TMEM16A inh | ionomycin | YFP ratio F(max-min)/F0 at 10 µM | 2,300 tested, under 10 active;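 active = yellow fluorescent protein signal ratio exceeding the buffer control mean by over 5 SD of those controls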;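 note: ratio is mean of duplicate wells from kinetic YFP trace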
ClC-1 rat inh: ClC-1 chloride channel inhibition, selectivity assay for TMEM16A inhibitor project, cell-based, voltage-dependent ClC-1; CHO ClC-1-YFP, iodide influx fluorescence quench; iodide control reads 0, buffer control 100; shares compounds with TMEM16A inh; 2,300 tested, under 10 active; ratio percent, % at 10 µM;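 active = duplicate-mean ratio percent above the mean of iodide-only control wells, which defines zero, plus 5 of their SD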;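 note: higher percent means stronger block of ClC-1 iodide influx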
* hit, by the source's call; i = inactive; · = no result given.

SMILES	DNA FID counter	PP5 primary	TMEM16A act	PREPL inh	TMEM16A inh	PP1 inh	TMEM16A reconf	HEK293 Ca mobil	Parental YFP cnt	ClC-1 rat inh
CCOc1ccccc1NC(=O)C(OC(=O)c1ccc(CC)cc1)c1ccccc1 (stereo not drawn)	3	-1	i	-6	i	2	·	·	·	·
CCOC(=O)c1c(C)c(C)n(Cc2cccc(OC)c2OC)c1C	-13	0	i	9	i	0	·	·	·	·
Cc1cc(N/N=C/c2ccccc2Cl)nc(NCc2ccccc2)n1	4	6	i	-21	i	17*	i	i	-1.1	-10
CCC(=O)N(CCC(c1ccco1)c1ccccc1OC)Cc1cccs1 (stereo not drawn)	-30	-2	i	-2	100*	1	i	i	-1.1	-18
O=C(NCCCN1CCOCC1)c1ccc2c(c1)N(Cc1ccc(F)cc1)CCS2	21	-3	i	26	i	-2	·	·	·	·
COc1ccc([N+](=O)[O-])cc1NC(=O)c1ccc(-n2nc(C)cc2C)cc1	0	1	i	-5	i	6	·	·	·	·
CCN(CC)c1ccc(NC(=O)CCCCCN2C(=O)c3ccccc3C2=O)cc1	-8	2	i	4	25*	3	i	i	-0.9	-6
CC(C)CN(C(=O)COC(=O)c1cc2ccccc2cc1O)c1c(N)n(Cc2ccccc2)c(=O)[nH]c1=O	·	·	i	·	·	·	·	·	·	·
CCCOc1ccc(-c2c(C(=O)N/N=C/c3ccc(C)cc3)nnn2-c2nonc2N)cc1	-10	2	i	-14	i	2	·	·	·	·
COc1cccc(CN2C(=O)C(C)N(C(=O)c3ccccc3)c3ccccc32)c1 (stereo not drawn)	-33	0	i	17	25*	0	17%*	i	-0.86	-14
Cc1cc(N2CCN(C)CC2)nc2ccc(NC(=S)N3CCCCC3)cc12	22	·	i	·	·	·	·	·	·	·
COC(=O)c1ccc(COc2cccc3c2CCN(Cc2cccc(C)c2)C3=O)o1	-29	1	i	5	25*	0	19%*	i	-1.2	-4
Oc1ccc(CN2CCN(Cc3ccccc3)CC2)c2cccnc12	-2	2	i	20	i	7	·	·	·	·
COc1ccc2c(c1)CC/C(=C/c1ccco1)C2=O	-8	1	i	10	i	0	i	i	-1.1	-5
CCC[C@@H](CN1CCC[C@H]1CN1C(N)=NC[C@@H]1Cc1ccccc1)N1C[C@@H](Cc2ccccc2)N(CCc2ccc(Cl)c(Cl)c2)C1=N	·	·	i	32	·	·	·	·	·	·
O=C(CSc1ncnc2c1oc1ccccc12)N1CCCc2ccccc21	-3	3	i	-3	100*	3	28%*	i	-0.8	-8
CC(C)(C)[C@@H]1C=C(C(=O)N2CCN(Cc3ccc4c(c3)OCO4)CC2)O[C@H](OCc2ccc(CO)cc2)C1	-24	3	i	25	i	5	·	·	·	·
c1ccc2c(-c3c[nH]c4ccccc34)c3ccccc3nc2c1	11	5	i	-8	25*	5	i	i	-1	-10
O=C(/C=C/c1ccc(F)cc1)c1cc(Br)ccc1O	-3	2	i	-19	i	2	·	·	·	·
Cc1cc(C)cc(NC(=O)N2CCN(Cc3ccc4c(c3)OCO4)CC2)c1	-8	4	i	14	i	-2	·	·	·	·
CCOC(=O)c1ccc(NC(=S)NCCc2ccccc2)cc1	-10	7	i	13	25*	5	18%*	i	-1.2	-19
O=Cc1cn(-c2ccccc2)nc1-c1cc2c(ccc3ccccc32)oc1=O	-2	-2	i	-28	25*	0	i	i	-0.95	-8
CCN(C(=S)NCc1ccccc1)c1cccc2ccccc12	-14	0	i	2	25*	-1	i	i	-1.2	-8
O=S(=O)(Nc1nc2ccccc2nc1Nc1ccc(N2CCOCC2)cc1)c1cc(Cl)ccc1Cl	-3	1	i	10	100*	1	42%*	26%*	-1	-10
OCCN1CCN(C(c2cccs2)c2ccc3cccnc3c2O)CC1 (stereo not drawn)	0	·	·	·	·	·	·	·	·	·
SMILES	DNA FID counter	PP5 primary	TMEM16A act	PREPL inh	TMEM16A inh	PP1 inh	TMEM16A reconf	HEK293 Ca mobil	Parental YFP cnt	ClC-1 rat inh
Cn1c(=O)n(C)c2cc(S(=O)(=O)Nc3cc(Cl)ccc3O)ccc21	-10	3	i	4	i	2	i	i	-1.2	-9
COc1cc(-c2cc(-c3ccc(O)cc3)nc(N)c2C#N)ccc1O	-5	5	i	4	i	-1	·	·	·	·
CCN(CC)CCNC(=O)CS(=O)Cc1nc(-c2ccc(C)cc2)oc1C (stereo not drawn)	20	3	i	1	i	-7	i	i	-0.92	-8
COc1ccc(-c2cc(C(F)(F)F)nc(SCCC(=O)N3CCCC3)n2)cc1	3	2	i	-6	100*	-5	i	i	-1.3	-16
Cc1nn(-c2cc(Cl)ccc2Cl)c(C)c1C(=O)O	0	0	i	-1	i	2	·	·	·	·
CNc1ccccc1C(C)(C)c1cc(-c2cccc(OC)c2)no1	-16	0	i	-51	25*	-2	23%*	i	-0.85	-4
Cc1cc2oc(=O)cc(CN3CCN(S(=O)(=O)c4cccs4)CC3)c2cc1C	-1	0	i	-49	i	-4	·	·	·	·
Cc1cccc(Cc2c(C)nc3c(C(=O)N4CCN(Cc5ccc6c(c5)OCO6)CC4)cnn3c2C)c1	-16	6	i	30	25*	0	i	i	-1.1	-5
Cc1ccc(S(=O)(=O)N2CCC(=O)N(C(COCc3ccc(Cl)c(Cl)c3)Cc3ccccc3)CC2)cc1 (stereo not drawn)	-5	3	·	15	i	0	·	·	·	·
COc1ccc(C(=O)CSC2=C(C#N)C3(CCCCC3)C(C#N)=C(N)N2)cc1	2	3	i	0	i	1	·	·	·	·
COc1nc(SC)nc(Cl)c1Cc1ccc(OC(C)C)cc1	-5	0	i	0	i	-2	·	·	·	·
